# Data published in ChEMBL document CHEMBL3988442, “University of Dundee, Small-Polar-MMV Screening Library” (2021).
# Screen size: about 38,000 compounds; about 1,200 (3.2%) showed an effect of 50% or more. The median lay at about -58%. This excerpt belongs to a sample that is enriched for strong results.
# Tested on: Plasmodium falciparum
# Experiment: Calibr Malaria Delayed Death Assay SOP
# Assay type: functional, organism-based
# Design: scale not given: in the data most compounds retested in dose-response had high values
# Details: concentration 4.99e-06 (unit not given; other assays of the set use mol/L)
row,Structure (SMILES),Percent Effect [%]
1,CCN1CCN(c2ccc(F)cc2C(C)NCc2noc(C)n2)CC1 (configuration not stated),52.85
2,Cc1ccsc1CN(c1nc(CCN)nc2ccccc12)C1CC1,51.16
3,N#Cc1cc(C#N)c(SCCC(=O)Nc2ccc(F)cc2)nc1N,10.11
4,NC(=O)N1C[C@H](NC(=O)c2cscn2)[C@@H]2OCCC[C@@H]21,-29.66
5,CN1CCN(C(=O)N2CCCC(c3nccn3CC3CCC3)C2)CC1 (configuration not stated),-95.73
6,CN(Cc1cc(Br)cs1)Cc1nnsc1Cl,-124.6
7,Cc1ccnc(NC(=O)CCNC(=O)c2ccccc2Cl)c1,-154.4
8,Cc1nc(-c2cccc(C(=O)O)c2)cc(C2CCCN(C(C)C)C2)n1 (configuration not stated),-116.2
9,OC1(CN2CCCC2)CCCN(Cc2cnc(-c3ccccc3)nc2)C1 (configuration not stated),13.01
10,Cc1cccc(SC2CCN(C(=O)CCNS(C)(=O)=O)CC2)c1,-80.26
11,CC(C)c1cc(NC(=O)CN2CCCC2Cn2cncn2)on1 (configuration not stated),-56.31
12,CN(C)CCN(Cc1ccc(C(F)(F)F)cc1)C(=O)c1cc[nH]n1,33.3
13,Cn1nc(CNC(=O)C2CCN(S(C)(=O)=O)CC2)cc1C1CC1,-29.39
14,CCN(CC1CCCN(CCc2cccc(OC)c2)C1)C(=O)CSC (configuration not stated),19.02
15,CCn1cc(NC(=O)C2CCN(Cc3ccccc3)CC2)cn1,-64.73
16,Cc1c(C)c(C)c2[nH]c(-c3cn(C4CCNCC4)nn3)nc2c1C,30.06
17,N#Cc1ccc(CNC2CCN(CCc3ccncc3)CC2)cc1,54.87
18,Cc1nc(NC2CCS(=O)(=O)CC2)cc(C2CCCNC2)n1 (configuration not stated),-36.14
19,CCc1n[nH]c(C2CN(C(=O)COCC(F)(F)F)CCO2)n1 (configuration not stated),-109.1
20,CCc1ncc2c(n1)CN(c1nccc(C3CCCC3)n1)C2,-48.7
21,O=C(NCCc1nnc2n1CCC2)NC1(c2cccc(F)c2)CC1,-62.64
22,O=S(=O)(Cc1ccccc1F)NCCCN1CCCCC1,18.19
23,NC(=O)c1ccc(N2CCCCC2)c(NC(=O)c2cc(Br)ccc2F)c1,-77.22
24,CC(=O)N1CCCN(C(=O)NCc2cc[nH]n2)CC1,-10.61
25,OCc1csc(N2CCCC(COc3cccc(F)c3)C2)n1 (configuration not stated),81.1
26,O=C(NCCc1c[nH]c2ccccc12)C1(n2cnnn2)CCCCC1,-28.02
27,COCCCOc1ccc(C(=O)N(C)Cc2cccc(O)c2)cn1,-93.61
